Rows were chosen to be rich in hits. Some 6.8% of all compounds tested hit in one or more screens of this group.
Pf Dd2 growth: P. falciparum Dd2 growth inhibitors, primary screen, SYBR Green fluorescence, single dose replicates. 72 h; hits give low values. activity change, % at 10 µM. hit rate 2.3% among 94,000. AID 1159554, 2015; in the data active = activity change below about -80%; inconclusive = no clear call, values can overlap the other calls
C diff growth: C. difficile growth inhibitors, primary screen, HTS | Clostridium difficile clinical isolate growth, OD600, 24 h; hits give low values | growth activity, negative = inhibition, % at 16 µg/mL (by protocol) | hit rate 0.25% among 86,000;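 active = mean growth activity at or below -80% and every replicate also at or below -80%; inconclusive = mean at or below -80% but some replicate above -80%; inactive = mean growth activity above -80%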
T cruzi growth-1: T. cruzi intracellular proliferation inhibitors, primary screen, cell-based, beta-gal Tulahuen parasites, NIH3T3 host, luminescence | T. cruzi beta-gal in NIH3T3, GalScreen luminescence, 90 h | inhibition, % at 8.34 µM | hit rate 5.9% among 77,000;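 active = mean inhibition above about 93%, with at least 55% of replicates each passing it, limit read from the data, passing the limit was not always enough; inconclusive = only one of those two conditions holds; inactive = neither condition holds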
T cruzi growth-2: T. cruzi intracellular proliferation inhibitors, confirmation, cell-based, NIH3T3 host, beta-gal parasite, luminescence, cherry-pick. shares compounds with T cruzi growth-1. T. cruzi beta-gal in NIH3T3, GalScreen luminescence, 90 h. inhibition, % at 8.35 µM. hit rate 72% among 5,600;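 active = mean replicate inhibition above about 95% and at least 55% of replicates individually reaching it, limit read from the data; inconclusive = only one of the two criteria is met; inactive = neither criterion is met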
T cruzi growth-3: inhibitors of intracellular T. cruzi replication, confirmation, NIH3T3 host cells, beta-gal parasites, cherry-pick, set 2; shares compounds with T cruzi growth-1; T. cruzi beta-gal in NIH3T3, GalScreen luminescence, 90 h; inhibition, % at 2.09 µM; hit rate 21% among 5,600; AID 651740, 2012;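 active = mean inhibition above about 95%, with at least 55% of replicates also reaching it, limit read from the data; inconclusive = meets just one of the two conditions; inactive = meets neither condition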
NIH3T3 tox: cytotoxicity in mouse NIH/3T3 fibroblasts, confirmation, cytotoxicity control for T. cruzi proliferation inhibitor project, cell-based, cherry-pick, single point; shares compounds with T cruzi growth-1; NIH/3T3 viability, CellTiter-Glo ATP luminescence, 90 h; cytotoxicity (signal decrease), % at 8.35 µM; hit rate 14% among 5,600;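 active = mean signal decrease across replicates above about 35% based on untreated-well scatter, with enough replicates individually passing, limit read from the data; inconclusive = no rule stated though some were filed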
NIH3T3 tox 2: NIH/3T3 fibroblast cytotoxicity, confirmation, cytotoxicity control, cell-based, cherry-pick, single point, set 2; shares compounds with T cruzi growth-1; NIH/3T3 viability, CellTiter-Glo ATP luminescence, 90 h; inhibition, % at 24.9 µM; hit rate 56% among 5,600; AID 651744, 2012;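 active = mean loss of cell viability signal at or above a set limit, and enough replicates individually reaching it; inconclusive = meets only the mean limit or only the replicate share; inactive = meets neither condition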
A number is an active result; n = inactive; u = inconclusive; x = no result given.

SMILES	Pf Dd2 growth	C diff growth	T cruzi growth-1	T cruzi growth-2	T cruzi growth-3	NIH3T3 tox	NIH3T3 tox 2
COc1ccccc1-c1ccc([C@@H]2[C@@H](C#N)N(C(=O)C3CC3)[C@H]2CO)cc1	n	n	103.8	n	n	n	n
COC(=O)C[C@@H]1C[C@@H]2c3cc(NC(=O)Nc4ccccc4F)ccc3O[C@@H]2[C@@H](CO)O1	n	n	n	x	x	x	x
CCC(=O)Nc1ccc2c(c1)C(=O)N(C)[C@H]1CC[C@@H](CC(=O)NCCc3ccncc3)O[C@@H]1CO2	n	n	n	x	x	x	x
COc1ccc(S(=O)(=O)N(C)C[C@@H]2Oc3ccc(NS(=O)(=O)c4ccc(F)cc4)cc3CC(=O)N([C@H](C)CO)C[C@@H]2C)cc1	n	n	n	x	x	x	x
COCCNC(=O)C[C@H]1C[C@H]2c3cc(NC(=O)CN(C)C)ccc3O[C@H]2[C@@H](CO)O1	n	n	n	x	x	x	x
C[C@@H]1CN([C@@H](C)CO)C(=O)c2cc(NC(=O)CCCN(C)C)ccc2O[C@@H]1CN(C)S(=O)(=O)c1cn(C)cn1	n	n	n	x	x	x	x
COc1ccccc1S(=O)(=O)N(C)C[C@@H]1Oc2cc(C#CCC3CCCC3)ccc2S(=O)(=O)N([C@@H](C)CO)C[C@@H]1C	n	n	x	x	x	x	x
Cc1noc(C)c1NC(=O)N(C)C[C@H]1Oc2ccc(N(C)C)cc2C(=O)N([C@H](C)CO)C[C@@H]1C	n	n	n	x	x	x	x
OC[C@H]1[C@H](c2ccc(C#CC3(O)CCCC3)cc2)[C@H]2CN(Cc3cncnc3)CCCCN21	n	n	n	x	x	x	x
CC(C)C#Cc1ccc([C@@H]2[C@H](CO)N3CCCCN(C(=O)Nc4ccccc4)C[C@@H]23)cc1	n	n	n	x	x	x	x
CC(C)NC(=O)N1CCCCN2[C@H](CO)[C@H](c3ccc(C#Cc4ccccc4F)cc3)[C@H]2C1	n	n	109	104	107	n	103
C[C@@H]1CN([C@@H](C)CO)C(=O)c2cc(/C=C/c3ccccc3)cnc2O[C@H]1CN(C)S(=O)(=O)c1ccccc1F	n	n	123	108	n	n	u
COc1cccc(S(=O)(=O)N2CCC3(CC2)CN(C(=O)Nc2ccc(F)cc2)[C@H](CO)c2[nH]c4cc(OC)ccc4c23)c1	n	n	x	x	x	x	x
COc1ccc(-c2ccc3c(c2)O[C@@H](CN(C)C(=O)Nc2ccccc2F)[C@@H](C)CN([C@@H](C)CO)S3(=O)=O)cc1	n	n	n	x	x	x	x
N#C[C@H]1[C@H](c2ccc(C3=CCCC3)cc2)[C@H](CO)N1C(=O)NC1CCCC1	n	n	n	x	x	x	x
C[C@@H]1CN([C@@H](C)CO)C(=O)c2cc(NC(=O)NC3CCCCC3)ccc2O[C@@H](C)CCCCO[C@@H]1CN(C)CC1CCCCC1	n	x	n	x	x	x	x
C[C@H]1CN([C@@H](C)CO)C(=O)c2c(c3ccccc3n2C)-c2ccccc2CO[C@H]1CN(C)Cc1ccc(Cl)c(Cl)c1	n	n	x	x	x	x	x
COc1cccc(C#Cc2ccc3c(c2)O[C@@H](CN(C)S(=O)(=O)c2ccccc2F)[C@@H](C)CN([C@@H](C)CO)S3(=O)=O)c1	n	n	u	102	n	n	n
C[C@@H]1CN([C@@H](C)CO)C(=O)c2cc(NC(=O)Nc3ccc4c(c3)OCO4)ccc2O[C@@H](C)CCCCO[C@H]1CN(C)Cc1ccc(C(F)(F)F)cc1	n	x	n	x	x	x	x
CC(C)NC(=O)Nc1ccc2c(c1)C(=O)N([C@H](C)CO)C[C@@H](C)[C@@H](CN(C)S(=O)(=O)c1ccc(Cl)cc1)OCCCC[C@@H](C)O2	n	n	98	96	n	n	24
COc1ccc(CN(C)C[C@H]2OCCCC[C@@H](C)Oc3ccc(N(C)C)cc3C(=O)N([C@H](C)CO)C[C@H]2C)cc1	n	n	n	x	x	x	x
Cc1noc(C)c1S(=O)(=O)Nc1ccc2c(c1)CC(=O)N([C@@H](C)CO)C[C@H](C)[C@@H](CN(C)C(=O)Nc1cccc3ccccc13)O2	n	n	n	x	x	x	x
CC(C)CC#Cc1ccc2c(c1)O[C@@H](CN(C)C(=O)Cc1cccnc1)[C@H](C)CN([C@H](C)CO)S2(=O)=O	n	n	x	x	x	x	x
C[C@@H]1CCCCO[C@@H](CN(C)S(=O)(=O)c2cccs2)[C@H](C)CN([C@H](C)CO)C(=O)c2cc(NC(=O)NC3CCCCC3)ccc2O1	u	n	118	106	n	n	n
CC(C)NC(=O)Nc1ccc2c(c1)CC(=O)N([C@H](C)CO)C[C@H](C)[C@@H](CN(C)Cc1ccc3c(c1)OCO3)O2	n	n	n	x	x	x	x
SMILES	Pf Dd2 growth	C diff growth	T cruzi growth-1	T cruzi growth-2	T cruzi growth-3	NIH3T3 tox	NIH3T3 tox 2
COc1ccc(S(=O)(=O)N(C)C[C@@H]2OCc3ccccc3-c3c(n(C)c4ccccc34)C(=O)N([C@@H](C)CO)C[C@@H]2C)cc1	-87	x	u	100	n	n	24
COc1ccc(CN(C)C[C@@H]2Oc3ccc(NC(=O)Nc4ccc(C(F)(F)F)cc4)cc3C(=O)N([C@H](C)CO)C[C@@H]2C)cc1	n	n	n	x	x	x	x
O=S(=O)(c1cccs1)N1CCCCN2[C@H](C1)[C@H](c1ccc(C3=CCCCC3)cc1)[C@@H]2CO	n	n	120	109	n	n	u
CC(C)C#Cc1ccc([C@@H]2[C@H]3CN(C(=O)Nc4ccccc4)CCCCN3[C@H]2CO)cc1	n	n	u	n	n	88.1	105.9
O=C(Cc1ccccc1)N1CC(=O)N2[C@H](CO)[C@H](c3ccc(C#Cc4ccccc4)cc3)[C@@H]2C1	n	n	x	x	x	x	x
COc1ccc(S(=O)(=O)Nc2cccc3c2O[C@H](CN(C)Cc2ccc(-c4ccccc4)cc2)[C@H](C)CN([C@@H](C)CO)C3=O)cc1	n	n	n	x	x	x	x
CC(C)CC#Cc1cnc2c(c1)C(=O)N([C@H](C)CO)C[C@@H](C)[C@@H](CN(C)C(=O)Cc1cccnc1)O2	n	x	n	x	x	x	x
COc1ccc(S(=O)(=O)N(C)C[C@@H]2Oc3ncc(C#Cc4ccccc4)cc3C(=O)N([C@H](C)CO)C[C@@H]2C)cc1	n	n	109	101	n	n	63
COc1ccccc1-c1ccc2c(c1)[C@@H]1[C@@H](CCN1C(=O)C1CC1)[C@H](CO)N2	n	n	u	107	u	n	n
COc1cccc(CNC(=O)C[C@H]2C=C[C@@H](NC(=O)C3CCOCC3)[C@@H](CO)O2)c1	n	n	n	x	x	x	x
